According to PubChem BioAssay (NCI):
This is part of a sample that, as a whole, favours compounds with a hit. Of some 79,000 tested, about 15% had one in any assay. Values without a mark were called inactive. Active and inactive are the calls of the source. Rule as the data show it: active = growth inhibition above about 70%; inactive = the rest.

Assays:
[1] = NCI Yeast Anticancer Drug Screen. Data for the rad52 strain (AID 147);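 also: 0% = growth of vehicle-treated control cultures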; settings: S. cerevisiae rad52 mutant growth inhibition, hits give high values
Method in brief: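 Read-out: growth inhibition versus vehicle-treated controls. Cells were a DNA repair-deficient yeast strain treated with compounds.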

[2] = NCI Yeast Anticancer Drug Screen. Data for the wt1 strain (AID 149);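 also: 0% = growth of vehicle-treated wt1 cultures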; settings: S. cerevisiae wt1 strain (SPY 50644) growth inhibition, hits give high values
Method in brief: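 Vehicle-normalised growth inhibition; strain wt1; compound exposure.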

[3] = NCI Yeast Anticancer Drug Screen. Data for the rad50EPP+ strain (AID 151);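 also: 0% = growth of vehicle-treated control cultures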; settings: S. cerevisiae rad50 mutant strain, hits give high values
Method in brief: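 Growth inhibition read against vehicle controls in rad50EPP+ yeast, a strain altered in DNA damage repair, after compound exposure.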

[4] = NCI Yeast Anticancer Drug Screen. Data for the mgt1 strain (AID 153); settings: S. cerevisiae mgt1 mutant growth inhibition, hits give high values
Method in brief: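 mgt1 yeast grown with test compound; read-out is growth inhibition versus vehicle-treated cultures.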

[5] = NCI Yeast Anticancer Drug Screen. Data for the rad50 strain (AID 155);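 also: 0% = growth of vehicle-only cultures of the same strain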; settings: S. cerevisiae rad50 strain growth inhibition, hits give high values
Method in brief: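 A DNA repair-deficient yeast mutant serves as the test organism; compound-induced growth inhibition is calculated against vehicle-treated cells.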

[6] = NCI Yeast Anticancer Drug Screen. Data for the mec2-1 strain (AID 157); settings: S. cerevisiae mec2-1 strain, hits give high values
Method in brief: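 Yeast mec2-1 mutant treated with compound. Readout: growth inhibition vs vehicle controls.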

[7] = NCI Yeast Anticancer Drug Screen. Data for the rad14 strain (AID 159);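 also: 0% = growth of vehicle-treated control cultures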; settings: S. cerevisiae rad14 strain growth inhibition, hits give high values
Method in brief: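 Vehicle-treated cultures served as the baseline for growth inhibition of a DNA repair-mutant yeast strain exposed to each compound.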

[8] = NCI Yeast Anticancer Drug Screen. Data for the sgs1 mgt1 strain (AID 161);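 also: 0% = growth of cultures given vehicle only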; settings: S. cerevisiae sgs1 mgt1 strain, hits give high values
Method in brief: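 Inhibition of yeast growth, normalised to vehicle-treated controls, is reported for a strain bearing genetic alterations in DNA damage repair.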

[9] = NCI Yeast Anticancer Drug Screen. Data for the cln2 rad14 strain (AID 165);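 also: 0% = growth equal to vehicle treated cultures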; settings: S. cerevisiae cln2 rad14 strain, hits give high values
Method in brief: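 cln2 rad14 yeast strain; compound exposure; growth inhibition read vs vehicle controls.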

[10] = NCI Yeast Anticancer Drug Screen. Data for the bub3 strain (AID 167); settings: S. cerevisiae bub3 mutant strain, hits give high values
Method in brief: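 Inhibition values come from growth of compound-treated mutant yeast normalised to vehicle-treated controls.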

[11] = NCI Yeast Anticancer Drug Screen. Data for the wt2 strain (AID 169);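 also: 0% = growth of vehicle-treated yeast cultures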; settings: S. cerevisiae wt2 strain growth inhibition, hits give high values
Method in brief: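 Read-out: growth inhibition versus vehicle-treated control cultures after compound exposure of the yeast strain.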

[12] = NCI Yeast Anticancer Drug Screen. Data for the mlh1 strain (AID 171);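 also: 0% = growth of vehicle-treated control cultures of the same strain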; settings: S. cerevisiae mlh1 strain growth inhibition, hits give high values
Method in brief: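 Read-out: growth inhibition versus vehicle controls. Strain: engineered yeast with a defined DNA repair or cell cycle defect, compound-treated.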

[13] = NCI Yeast Anticancer Drug Screen. Data for the sgs1 strain (AID 173);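 also: 0% = growth of vehicle-only control cultures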; settings: S. cerevisiae sgs1 mutant, hits give high values
Method in brief: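 Read-out: yeast growth inhibition relative to vehicle controls, following compound exposure of a strain with a defined DNA repair/cell cycle alteration.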

[14] = NCI Yeast Anticancer Drug Screen. Data for the mlh1 rad18 strain (AID 175); settings: S. cerevisiae mlh1 rad18 strain growth inhibition, hits give high values
Method in brief: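 Yeast w/ defined DNA-repair lesions; compound exposure; growth vs vehicle controls → % inhibition.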

[15] = NCI Yeast Anticancer Drug Screen. Data for the rad18 strain (AID 177); settings: S. cerevisiae rad18 mutant growth inhibition, hits give high values
Method in brief: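 Readout: growth inhibition vs vehicle controls. Cells: genetically altered yeast strain, DNA repair defect.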

[16] = at 5.0 µM (retest, dose inferred, filed as 0.5)
[17] = at 50.0 µM (retest, dose inferred, filed as 5.0)

O=C(/C=C/c1cccc2ccccc12)c1ccc(Cl)cc1
growth inhibition ([1]; at 1.2 µM): 7%
growth inhibition ([1]; at 3.7 µM): 7%
growth inhibition ([1]; at 11.0 µM): 7%
growth inhibition ([1]; at 33.0 µM): -4%
growth inhibition ([1]; at 100.0 µM): -13%
growth inhibition ([2]; at 1.2 µM): -30%
growth inhibition ([2]; at 3.7 µM): -19%
growth inhibition ([2]; at 11.0 µM): -28%
growth inhibition ([2]; at 33.0 µM): -34%
growth inhibition ([2]; at 100.0 µM): -45%
growth inhibition ([3]; at 1.2 µM): -3%
growth inhibition ([3]; at 3.7 µM): 4%
growth inhibition ([3]; at 11.0 µM): 9%
growth inhibition ([3]; at 33.0 µM): 0%
growth inhibition ([3]; at 100.0 µM): -12%
growth inhibition ([4]; at 1.2 µM): 13%
growth inhibition ([4]; at 3.7 µM): 11%
growth inhibition ([4]; at 11.0 µM): 7%
growth inhibition ([4]; at 33.0 µM): 8%
growth inhibition ([4]; at 100.0 µM): -5%
growth inhibition ([5]; at 1.2 µM): 24%
growth inhibition ([5]; at 3.7 µM): 27%
growth inhibition [5, 16]: 37%
growth inhibition ([5]; at 11.0 µM): 24%
growth inhibition ([5]; at 33.0 µM): 13%
growth inhibition [5, 17]: 98% (active)
growth inhibition ([5]; at 50.0 µM): 83.5% (active)
growth inhibition ([5]; at 100.0 µM): 13%
growth inhibition ([6]; at 1.2 µM): 11%
growth inhibition ([6]; at 3.7 µM): 14%
growth inhibition [6, 16]: 67%
growth inhibition ([6]; at 11.0 µM): -2%
growth inhibition ([6]; at 33.0 µM): -6%
growth inhibition [6, 17]: 99% (active)
growth inhibition ([6]; at 50.0 µM): 74.6% (active)
growth inhibition ([6]; at 100.0 µM): -12%
growth inhibition ([7]; at 1.2 µM): -28%
growth inhibition ([7]; at 3.7 µM): -23%
growth inhibition ([7]; at 11.0 µM): -30%
growth inhibition ([7]; at 33.0 µM): -38%
growth inhibition ([7]; at 100.0 µM): -35%
growth inhibition [8, 16]: -3%
growth inhibition [8, 17]: 42%
growth inhibition [9, 16]: 28%
growth inhibition [9, 17]: -7%
growth inhibition ([10]; at 1.2 µM): 6%
growth inhibition ([10]; at 3.7 µM): 11%
growth inhibition [10, 16]: 2%
growth inhibition ([10]; at 11.0 µM): 9%
growth inhibition ([10]; at 33.0 µM): 7%
growth inhibition [10, 17]: 17%
growth inhibition ([10]; at 100.0 µM): -6%
growth inhibition ([11]; at 1.2 µM): -25%
growth inhibition ([11]; at 3.7 µM): -19%
growth inhibition ([11]; at 11.0 µM): -28%
growth inhibition ([11]; at 33.0 µM): -33%
growth inhibition ([11]; at 100.0 µM): -33%
growth inhibition ([12]; at 1.2 µM): -33%
growth inhibition ([12]; at 3.7 µM): -24%
growth inhibition ([12]; at 11.0 µM): -34%
growth inhibition ([12]; at 33.0 µM): -46%
growth inhibition ([12]; at 100.0 µM): -49%
growth inhibition ([13]; at 1.2 µM): -21%
growth inhibition ([13]; at 3.7 µM): -22%
growth inhibition ([13]; at 11.0 µM): -27%
growth inhibition ([13]; at 33.0 µM): -34%
growth inhibition ([13]; at 100.0 µM): -48%
growth inhibition [14, 16]: 35%
growth inhibition [14, 17]: 99% (active)
growth inhibition ([14]; at 50.0 µM): 80.4% (active)
growth inhibition ([15]; at 1.2 µM): 3%
growth inhibition ([15]; at 3.7 µM): 9%
growth inhibition ([15]; at 11.0 µM): 5%
growth inhibition ([15]; at 33.0 µM): 13%
growth inhibition ([15]; at 100.0 µM): 14%

CCCCOC(=O)CSSCC(=O)OCCCC
growth inhibition ([1]; at 1.2 µM): -20%
growth inhibition ([1]; at 3.7 µM): -9%
growth inhibition ([1]; at 11.0 µM): 28%
growth inhibition ([1]; at 33.0 µM): 83% (active)
growth inhibition ([1]; at 100.0 µM): 97% (active)
growth inhibition ([2]; at 1.2 µM): -7%
growth inhibition ([2]; at 3.7 µM): -2%
growth inhibition ([2]; at 11.0 µM): 13%
growth inhibition ([2]; at 33.0 µM): 81% (active)
growth inhibition ([2]; at 100.0 µM): 97% (active)
growth inhibition ([3]; at 1.2 µM): -17%
growth inhibition ([3]; at 3.7 µM): -5%
growth inhibition ([3]; at 11.0 µM): 45%
growth inhibition ([3]; at 33.0 µM): 89% (active)
growth inhibition ([3]; at 100.0 µM): 97% (active)
growth inhibition ([4]; at 1.2 µM): 16%
growth inhibition ([4]; at 3.7 µM): 10%
growth inhibition ([4]; at 11.0 µM): 45%
growth inhibition ([4]; at 33.0 µM): 83% (active)
growth inhibition ([4]; at 100.0 µM): 99% (active)
growth inhibition ([5]; at 1.2 µM): -11%
growth inhibition ([5]; at 3.7 µM): 2%
growth inhibition [5, 16]: 44%
growth inhibition ([5]; at 11.0 µM): 17%
growth inhibition ([5]; at 33.0 µM): 76% (active)
growth inhibition [5, 17]: 99% (active)
growth inhibition ([5]; at 50.0 µM): 91% (active)
growth inhibition ([5]; at 100.0 µM): 97% (active)
growth inhibition ([6]; at 1.2 µM): -38%
growth inhibition ([6]; at 3.7 µM): -10%
